Data from paper PMC7862700, “An all-to-all approach to the identification of sequence-specific readers for epigenetic DNA modifications on cytosine”.

Columns and labels:
Assay in all cases: DAPPL (digital affinity profiling via proximity ligation, sequencing); 10 mM Tris-HCl pH 7.5, 50 mM NaCl, 1 mM DTT, 4% glycerol, room temperature, 30 min; GST-TFs on glutathione beads, 16-mer random dsDNA library, 0.1% formaldehyde crosslink after washing; high values mean tight binding
[1] = target: T1, FLI1 (Homo sapiens, UniProt Q01543 1-452); conditions: protein: recombinant; tags: N-terminal GST; dsDNA, one strand shown
T1 sequence: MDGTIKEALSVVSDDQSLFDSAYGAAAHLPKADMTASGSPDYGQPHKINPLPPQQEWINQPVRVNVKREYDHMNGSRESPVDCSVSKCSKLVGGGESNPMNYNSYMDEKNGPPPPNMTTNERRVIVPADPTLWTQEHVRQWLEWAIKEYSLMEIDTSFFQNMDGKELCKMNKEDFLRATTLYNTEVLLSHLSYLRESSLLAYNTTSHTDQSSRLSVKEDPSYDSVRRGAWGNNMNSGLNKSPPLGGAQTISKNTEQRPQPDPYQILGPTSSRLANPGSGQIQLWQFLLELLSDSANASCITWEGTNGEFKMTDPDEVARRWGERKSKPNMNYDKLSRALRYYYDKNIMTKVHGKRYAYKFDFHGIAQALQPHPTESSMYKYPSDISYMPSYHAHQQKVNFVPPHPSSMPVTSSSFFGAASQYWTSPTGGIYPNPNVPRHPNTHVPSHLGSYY
Method in brief: (§1)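 A tag-only sample was pooled with DNA-barcoded human transcription factors that had been expressed in yeast as GST fusions and captured on glutathione beads. The pools were incubated for 30 min at room temperature with 200 nmole of a random double-stranded 16-mer DNA library in Tris/NaCl/DTT/glycerol buffer, then washed, crosslinked with 0.1% formaldehyde, proximity-ligated (BsaI/T4 ligase, 1 h, 37 °C), PCR-amplified and sequenced on an Illumina NextSeq500. Binding signal is each hexamer's read frequency for a factor divided by its frequency for the tag-only sample.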

[2] = target: T2, ELK1 (Homo sapiens, UniProt P19419 1-428); conditions: protein: recombinant; tags: N-terminal GST; dsDNA, one strand shown
T2 sequence: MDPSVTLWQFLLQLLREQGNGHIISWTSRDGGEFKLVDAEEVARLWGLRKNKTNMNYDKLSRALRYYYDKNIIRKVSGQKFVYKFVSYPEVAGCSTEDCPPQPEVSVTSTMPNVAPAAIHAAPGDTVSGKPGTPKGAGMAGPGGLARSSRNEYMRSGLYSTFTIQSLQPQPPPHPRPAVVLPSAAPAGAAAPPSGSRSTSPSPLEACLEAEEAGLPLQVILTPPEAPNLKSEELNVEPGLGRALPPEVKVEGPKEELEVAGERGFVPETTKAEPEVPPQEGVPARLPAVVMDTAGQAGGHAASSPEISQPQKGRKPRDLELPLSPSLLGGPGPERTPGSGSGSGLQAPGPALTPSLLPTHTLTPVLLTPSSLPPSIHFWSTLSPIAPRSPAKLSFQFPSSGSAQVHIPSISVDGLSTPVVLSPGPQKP
Method in brief: as §1

[3] = target: T3, GABPA (Homo sapiens, UniProt Q06546 1-454); conditions: protein: recombinant; tags: N-terminal GST; dsDNA, one strand shown
T3 sequence: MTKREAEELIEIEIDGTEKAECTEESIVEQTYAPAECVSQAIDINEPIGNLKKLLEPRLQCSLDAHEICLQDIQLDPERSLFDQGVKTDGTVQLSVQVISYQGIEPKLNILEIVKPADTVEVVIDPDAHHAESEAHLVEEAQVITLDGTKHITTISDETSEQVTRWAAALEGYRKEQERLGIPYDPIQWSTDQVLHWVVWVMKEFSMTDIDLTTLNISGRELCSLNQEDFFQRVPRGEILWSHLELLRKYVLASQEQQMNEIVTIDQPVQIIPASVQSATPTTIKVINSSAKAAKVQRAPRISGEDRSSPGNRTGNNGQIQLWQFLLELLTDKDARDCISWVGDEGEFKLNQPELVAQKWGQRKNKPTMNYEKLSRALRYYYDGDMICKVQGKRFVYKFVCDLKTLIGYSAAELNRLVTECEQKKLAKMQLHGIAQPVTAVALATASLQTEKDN
Method in brief: as §1

[4] = target: T4, ERG (Homo sapiens, UniProt P11308 1-479); conditions: protein: recombinant; tags: N-terminal GST; dsDNA, one strand shown
T4 sequence: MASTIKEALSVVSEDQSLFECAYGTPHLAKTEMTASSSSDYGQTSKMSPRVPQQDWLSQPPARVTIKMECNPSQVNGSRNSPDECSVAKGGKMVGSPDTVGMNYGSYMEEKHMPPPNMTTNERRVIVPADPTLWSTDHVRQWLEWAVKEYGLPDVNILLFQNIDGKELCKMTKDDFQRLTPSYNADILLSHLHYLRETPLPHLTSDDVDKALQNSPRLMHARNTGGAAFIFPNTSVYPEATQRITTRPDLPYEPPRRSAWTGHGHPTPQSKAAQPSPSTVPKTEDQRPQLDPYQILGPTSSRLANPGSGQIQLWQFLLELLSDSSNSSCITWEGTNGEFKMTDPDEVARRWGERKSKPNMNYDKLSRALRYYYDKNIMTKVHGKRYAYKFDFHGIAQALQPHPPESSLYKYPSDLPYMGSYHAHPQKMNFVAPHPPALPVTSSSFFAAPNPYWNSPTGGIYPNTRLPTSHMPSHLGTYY
Method in brief: as §1

[5] = target: ELF1 (Homo sapiens, UniProt P32519 1-619); conditions: protein: recombinant; tags: N-terminal GST; dsDNA, one strand shown
Method in brief: as §1

[6] = target: T5, EHF (Homo sapiens, UniProt Q9NZC4 1-300); conditions: protein: recombinant; tags: N-terminal GST; dsDNA, one strand shown
T5 sequence: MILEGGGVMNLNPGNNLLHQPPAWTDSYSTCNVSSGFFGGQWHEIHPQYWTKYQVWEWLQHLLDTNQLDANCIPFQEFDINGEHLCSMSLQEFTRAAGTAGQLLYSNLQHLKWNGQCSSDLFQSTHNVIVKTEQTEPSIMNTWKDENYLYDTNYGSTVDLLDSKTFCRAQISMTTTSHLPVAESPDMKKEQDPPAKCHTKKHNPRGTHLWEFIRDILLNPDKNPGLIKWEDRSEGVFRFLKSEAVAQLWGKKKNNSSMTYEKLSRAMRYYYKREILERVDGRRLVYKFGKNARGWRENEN
Method in brief: as §1

[7] = target: SPI1 (Homo sapiens, UniProt P17947 1-270); conditions: protein: recombinant; tags: N-terminal GST; dsDNA, one strand shown
Method in brief: as §1

[8] = target: SPIB (Homo sapiens, UniProt Q01892 1-262); conditions: protein: recombinant; tags: N-terminal GST; dsDNA, one strand shown
Method in brief: as §1

[9] = target: T6, ELK3 (Homo sapiens, UniProt P41970 1-407); conditions: protein: recombinant; tags: N-terminal GST; dsDNA, one strand shown
T6 sequence: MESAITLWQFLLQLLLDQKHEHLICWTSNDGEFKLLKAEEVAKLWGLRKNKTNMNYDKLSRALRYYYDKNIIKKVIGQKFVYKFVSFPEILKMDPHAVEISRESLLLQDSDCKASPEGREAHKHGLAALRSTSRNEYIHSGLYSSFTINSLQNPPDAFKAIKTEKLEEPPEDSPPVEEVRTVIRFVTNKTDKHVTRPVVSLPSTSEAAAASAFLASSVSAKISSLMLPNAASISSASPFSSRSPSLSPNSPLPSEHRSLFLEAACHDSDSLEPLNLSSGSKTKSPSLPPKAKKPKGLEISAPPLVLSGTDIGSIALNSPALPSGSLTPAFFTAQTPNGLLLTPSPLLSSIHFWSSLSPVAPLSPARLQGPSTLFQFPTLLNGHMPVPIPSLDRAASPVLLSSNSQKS
Method in brief: as §1

[10] = target: T7, FEV (Homo sapiens, UniProt Q99581 1-238); conditions: protein: recombinant; tags: N-terminal GST; dsDNA, one strand shown
T7 sequence: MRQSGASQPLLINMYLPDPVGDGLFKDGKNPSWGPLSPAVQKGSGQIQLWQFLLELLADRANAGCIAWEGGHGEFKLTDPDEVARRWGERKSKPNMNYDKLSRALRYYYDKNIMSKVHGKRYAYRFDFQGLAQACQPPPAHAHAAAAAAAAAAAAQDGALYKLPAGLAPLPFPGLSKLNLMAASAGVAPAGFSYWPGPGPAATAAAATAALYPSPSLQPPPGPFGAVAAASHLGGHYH
Method in brief: as §1

[11] = target: ETV5 (Homo sapiens, UniProt P41161 1-510); conditions: protein: recombinant; tags: N-terminal GST; dsDNA, one strand shown
Method in brief: as §1

[12] = target: HSF1 (Homo sapiens, UniProt Q00613 1-529); conditions: protein: recombinant; tags: N-terminal GST; chain copies: 3; dsDNA, one strand shown
Method in brief: as §1

[13] = target: T8, SPIC (Homo sapiens, UniProt Q8N5J4 1-248); conditions: protein: recombinant; tags: N-terminal GST; dsDNA, one strand shown
T8 sequence: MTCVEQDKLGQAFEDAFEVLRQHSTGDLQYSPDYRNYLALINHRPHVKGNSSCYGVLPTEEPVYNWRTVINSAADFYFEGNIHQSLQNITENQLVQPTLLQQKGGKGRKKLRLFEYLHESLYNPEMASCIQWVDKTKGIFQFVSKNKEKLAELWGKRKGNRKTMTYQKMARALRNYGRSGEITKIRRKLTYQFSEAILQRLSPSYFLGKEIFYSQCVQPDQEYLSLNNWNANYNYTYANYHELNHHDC
Method in brief: as §1

[14] = target: ELF4 (Homo sapiens, UniProt Q99607 1-663); conditions: protein: recombinant; tags: N-terminal GST; dsDNA, one strand shown
Method in brief: as §1

[15] = target: T9, ELK4 (Homo sapiens, UniProt P28324-2 1-405); conditions: protein: recombinant; tags: N-terminal GST; dsDNA, one strand shown
T9 sequence: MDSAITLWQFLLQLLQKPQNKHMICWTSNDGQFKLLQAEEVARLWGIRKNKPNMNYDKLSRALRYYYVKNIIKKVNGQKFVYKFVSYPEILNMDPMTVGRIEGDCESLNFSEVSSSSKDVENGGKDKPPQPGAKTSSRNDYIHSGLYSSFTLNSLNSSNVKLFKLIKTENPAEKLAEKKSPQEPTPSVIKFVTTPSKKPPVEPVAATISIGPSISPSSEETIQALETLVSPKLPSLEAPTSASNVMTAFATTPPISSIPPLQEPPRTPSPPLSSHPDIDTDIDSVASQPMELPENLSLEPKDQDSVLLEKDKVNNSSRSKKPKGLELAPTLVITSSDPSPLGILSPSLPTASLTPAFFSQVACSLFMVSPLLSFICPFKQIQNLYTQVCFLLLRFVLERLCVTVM
Method in brief: as §1

[16] = target: T10, ETV2 (Homo sapiens, UniProt O00321 1-342); conditions: protein: recombinant; tags: N-terminal GST; dsDNA, one strand shown
T10 sequence: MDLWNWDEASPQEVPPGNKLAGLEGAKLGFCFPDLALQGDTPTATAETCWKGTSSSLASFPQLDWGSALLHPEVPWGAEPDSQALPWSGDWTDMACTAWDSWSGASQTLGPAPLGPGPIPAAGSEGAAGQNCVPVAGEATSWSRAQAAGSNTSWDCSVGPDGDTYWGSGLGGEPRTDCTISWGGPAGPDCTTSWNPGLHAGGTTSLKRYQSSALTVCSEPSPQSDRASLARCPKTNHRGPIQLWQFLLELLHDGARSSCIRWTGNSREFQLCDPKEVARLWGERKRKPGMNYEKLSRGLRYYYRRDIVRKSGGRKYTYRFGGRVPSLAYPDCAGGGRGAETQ
Method in brief: as §1

[17] = target: T11, ELF3 (Homo sapiens, UniProt P78545 1-371); conditions: protein: recombinant; tags: N-terminal GST; dsDNA, one strand shown
T11 sequence: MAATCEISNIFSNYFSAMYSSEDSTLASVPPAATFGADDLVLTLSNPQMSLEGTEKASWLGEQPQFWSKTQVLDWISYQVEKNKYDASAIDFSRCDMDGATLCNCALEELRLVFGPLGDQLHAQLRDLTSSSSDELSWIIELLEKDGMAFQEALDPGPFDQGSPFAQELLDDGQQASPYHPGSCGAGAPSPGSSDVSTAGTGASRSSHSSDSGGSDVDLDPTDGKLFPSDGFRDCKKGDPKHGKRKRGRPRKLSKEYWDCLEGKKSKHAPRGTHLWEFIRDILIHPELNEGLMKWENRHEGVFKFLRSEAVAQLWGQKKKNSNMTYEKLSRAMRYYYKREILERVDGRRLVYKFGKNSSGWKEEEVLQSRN
Method in brief: as §1

[18] = target: CRX (Homo sapiens, UniProt O43186 1-299); conditions: protein: recombinant; tags: N-terminal GST; dsDNA, one strand shown
Method in brief: as §1

[19] = target: ETV1 (Homo sapiens, UniProt P50549 1-477); conditions: protein: recombinant; tags: N-terminal GST; dsDNA, one strand shown
Method in brief: as §1

Chain of SPIB (Q01892 whole entry): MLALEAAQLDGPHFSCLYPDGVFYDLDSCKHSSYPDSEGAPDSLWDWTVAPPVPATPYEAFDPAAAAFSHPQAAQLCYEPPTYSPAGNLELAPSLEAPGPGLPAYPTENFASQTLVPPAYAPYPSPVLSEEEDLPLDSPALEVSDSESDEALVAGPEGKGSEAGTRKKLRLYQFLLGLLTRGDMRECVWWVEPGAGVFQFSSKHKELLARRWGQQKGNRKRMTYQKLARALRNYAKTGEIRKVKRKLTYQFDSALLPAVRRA
Chain of HSF1 (Q00613 whole entry): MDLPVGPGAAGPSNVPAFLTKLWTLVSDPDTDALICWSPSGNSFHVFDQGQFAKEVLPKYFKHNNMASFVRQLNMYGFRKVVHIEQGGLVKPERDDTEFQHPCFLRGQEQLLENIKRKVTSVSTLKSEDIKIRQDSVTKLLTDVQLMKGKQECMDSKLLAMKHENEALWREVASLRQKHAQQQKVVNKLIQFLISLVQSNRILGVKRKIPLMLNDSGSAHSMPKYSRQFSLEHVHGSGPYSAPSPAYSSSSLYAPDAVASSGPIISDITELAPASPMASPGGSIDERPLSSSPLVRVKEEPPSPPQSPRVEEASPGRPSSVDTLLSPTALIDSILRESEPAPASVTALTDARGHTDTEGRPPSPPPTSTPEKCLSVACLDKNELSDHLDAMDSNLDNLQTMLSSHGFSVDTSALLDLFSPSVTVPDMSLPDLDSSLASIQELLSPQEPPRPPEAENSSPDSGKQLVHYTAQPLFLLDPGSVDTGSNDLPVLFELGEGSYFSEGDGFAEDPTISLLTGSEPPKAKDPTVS
Chain of ETV5 (P41161 whole entry): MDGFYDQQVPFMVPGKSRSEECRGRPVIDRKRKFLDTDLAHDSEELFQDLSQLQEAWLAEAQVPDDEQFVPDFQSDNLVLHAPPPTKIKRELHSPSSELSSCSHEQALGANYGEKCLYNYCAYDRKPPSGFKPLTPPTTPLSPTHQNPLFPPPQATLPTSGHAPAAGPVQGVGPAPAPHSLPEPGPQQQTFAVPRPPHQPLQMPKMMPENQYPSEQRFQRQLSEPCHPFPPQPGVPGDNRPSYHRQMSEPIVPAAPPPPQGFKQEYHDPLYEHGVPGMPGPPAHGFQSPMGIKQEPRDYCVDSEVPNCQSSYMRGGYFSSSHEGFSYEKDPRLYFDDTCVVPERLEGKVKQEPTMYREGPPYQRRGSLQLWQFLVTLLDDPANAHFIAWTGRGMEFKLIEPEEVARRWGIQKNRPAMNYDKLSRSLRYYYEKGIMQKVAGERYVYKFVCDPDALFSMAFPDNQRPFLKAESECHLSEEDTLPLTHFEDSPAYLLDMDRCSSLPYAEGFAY
Chain of CRX (O43186 whole entry): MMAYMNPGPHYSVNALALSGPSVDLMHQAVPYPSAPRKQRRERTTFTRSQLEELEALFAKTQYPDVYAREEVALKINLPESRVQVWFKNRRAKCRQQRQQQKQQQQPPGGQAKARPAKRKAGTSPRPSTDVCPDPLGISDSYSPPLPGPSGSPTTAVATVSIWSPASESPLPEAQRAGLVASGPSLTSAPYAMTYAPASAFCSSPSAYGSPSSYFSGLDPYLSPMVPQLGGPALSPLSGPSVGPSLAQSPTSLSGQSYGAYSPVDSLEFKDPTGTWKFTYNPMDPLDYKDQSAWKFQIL
Chain of ELF4 (Q99607 whole entry): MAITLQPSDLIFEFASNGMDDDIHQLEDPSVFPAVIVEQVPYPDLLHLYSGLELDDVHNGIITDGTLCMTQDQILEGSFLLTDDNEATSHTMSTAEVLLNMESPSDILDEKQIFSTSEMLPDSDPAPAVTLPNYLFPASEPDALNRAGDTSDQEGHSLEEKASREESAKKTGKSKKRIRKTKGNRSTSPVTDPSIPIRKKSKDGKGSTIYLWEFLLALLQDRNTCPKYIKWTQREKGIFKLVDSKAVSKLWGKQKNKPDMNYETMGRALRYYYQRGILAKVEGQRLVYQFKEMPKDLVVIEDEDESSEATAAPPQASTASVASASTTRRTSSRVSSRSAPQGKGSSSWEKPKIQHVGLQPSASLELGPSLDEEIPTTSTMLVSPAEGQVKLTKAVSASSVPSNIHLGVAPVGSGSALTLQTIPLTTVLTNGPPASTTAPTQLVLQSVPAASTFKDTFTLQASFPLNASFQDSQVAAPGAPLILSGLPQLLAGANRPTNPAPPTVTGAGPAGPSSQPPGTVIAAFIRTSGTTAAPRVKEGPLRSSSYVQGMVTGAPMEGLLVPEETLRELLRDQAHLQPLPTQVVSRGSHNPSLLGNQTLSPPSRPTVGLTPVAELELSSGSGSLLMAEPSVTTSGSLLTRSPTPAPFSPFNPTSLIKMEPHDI
Chain of ETV1 (P50549 whole entry): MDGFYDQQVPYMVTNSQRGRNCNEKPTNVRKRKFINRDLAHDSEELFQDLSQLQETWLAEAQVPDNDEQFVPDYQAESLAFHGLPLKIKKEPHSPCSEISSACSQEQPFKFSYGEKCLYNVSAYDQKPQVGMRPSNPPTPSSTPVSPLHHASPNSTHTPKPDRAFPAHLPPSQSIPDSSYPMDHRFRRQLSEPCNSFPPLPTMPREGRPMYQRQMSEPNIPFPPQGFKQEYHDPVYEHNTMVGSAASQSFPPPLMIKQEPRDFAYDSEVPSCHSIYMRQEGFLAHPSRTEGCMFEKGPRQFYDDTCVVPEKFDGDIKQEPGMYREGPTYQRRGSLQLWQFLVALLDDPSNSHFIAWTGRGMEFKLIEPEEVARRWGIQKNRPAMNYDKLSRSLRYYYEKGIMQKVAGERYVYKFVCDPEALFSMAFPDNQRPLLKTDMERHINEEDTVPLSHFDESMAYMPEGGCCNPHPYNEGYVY
Chain of ELF1 (P32519 whole entry): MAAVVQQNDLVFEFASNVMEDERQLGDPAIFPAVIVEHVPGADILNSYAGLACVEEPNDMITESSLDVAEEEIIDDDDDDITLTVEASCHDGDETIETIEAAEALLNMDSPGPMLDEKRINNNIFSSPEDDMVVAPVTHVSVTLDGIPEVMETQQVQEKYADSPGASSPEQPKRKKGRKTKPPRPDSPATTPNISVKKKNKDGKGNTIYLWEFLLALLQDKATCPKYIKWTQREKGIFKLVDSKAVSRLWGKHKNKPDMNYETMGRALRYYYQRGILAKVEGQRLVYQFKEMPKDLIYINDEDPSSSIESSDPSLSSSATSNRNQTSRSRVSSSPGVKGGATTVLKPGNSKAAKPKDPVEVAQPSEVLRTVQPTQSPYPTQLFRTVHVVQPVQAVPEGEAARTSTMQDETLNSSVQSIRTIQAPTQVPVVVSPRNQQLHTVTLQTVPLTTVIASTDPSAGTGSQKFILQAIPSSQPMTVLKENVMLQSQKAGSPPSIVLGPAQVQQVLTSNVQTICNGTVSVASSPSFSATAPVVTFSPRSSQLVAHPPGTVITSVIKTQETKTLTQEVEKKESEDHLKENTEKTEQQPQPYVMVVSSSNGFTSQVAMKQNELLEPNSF

ATTAAC
binding signal [1]: 1.29 fold enrichment (6-mer frequency, TF over GST control) | binding signal [2]: 1.16 fold enrichment (6-mer frequency, TF over GST control) | binding signal [3]: 1.22 fold enrichment (6-mer frequency, TF over GST control) | binding signal [4]: 1.21 fold enrichment (6-mer frequency, TF over GST control) | binding signal [5]: 1.32 fold enrichment (6-mer frequency, TF over GST control) | binding signal [6]: 1.16 fold enrichment (6-mer frequency, TF over GST control) | binding signal [7]: 1.18 fold enrichment (6-mer frequency, TF over GST control) | binding signal [8]: 1.24 fold enrichment (6-mer frequency, TF over GST control) | binding signal [9]: 1.26 fold enrichment (6-mer frequency, TF over GST control) | binding signal [10]: 1.27 fold enrichment (6-mer frequency, TF over GST control) | binding signal [11]: 1.27 fold enrichment (6-mer frequency, TF over GST control) | binding signal [12]: 2.07 fold enrichment (6-mer frequency, TF over GST control) | binding signal [13]: 1.3 fold enrichment (6-mer frequency, TF over GST control) | binding signal [14]: 1.3 fold enrichment (6-mer frequency, TF over GST control) | binding signal [15]: 1.25 fold enrichment (6-mer frequency, TF over GST control) | binding signal [16]: 1.21 fold enrichment (6-mer frequency, TF over GST control) | binding signal [17]: 1.29 fold enrichment (6-mer frequency, TF over GST control) | binding signal [18]: 3.36 fold enrichment (6-mer frequency, TF over GST control) | binding signal [19]: 1.27 fold enrichment (6-mer frequency, TF over GST control)
